Reference: PubChem BioAssay (NCI)
This is part of a sample that, as a whole, favours compounds with a hit. Of some 83,000 tested, about 20% had one in any assay.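 Activity criterion: percent growth below 10, measured after cells in 96-well plates were exposed to a single compound concentration for 48 hours.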 Values without a mark were called inactive. Calls of active or inactive are those of the source.

system: OVCAR-3 ovarian; assay: NCI-60 one-dose screen, 48 h (100 = growth as untreated, 0 = no growth, -100 = all killed); details: 10 µM unless noted
Procedure: Growth inhibition of the OVCAR-3 human tumor cell line is measured as a screen for anti-cancer activity. Cells are grown in 96 well plates and exposed to the test compound for 48 hours. Compounds are tested at a single concentration, which is 10^-5 M for most compounds. The reported endpoint is percent growth (GI% or GIPRCNT), where numbers from 0 - 100% represent growth inhibition, and numbers from -100% - 0 represent cell death. For example, a value of 40 represents 60% growth inhibition. A value of 0 means no net growth occurred over the course of the experiment. A value of -40 indicates 40% of cells at the beginning of the experiment died by the end of the experiment. A value of -100 means all cells are dead at the end of the experiment.
NCI-60 Human Tumor Cell Lines Screen was performed using the standard one-dose NCI protocol, which is described in more detail at https://dtp.cancer.gov/discovery_development/nci-60/default.htm.
Compounds with GIPRCNT values below 10 were considered active. Activity score was based on GIPRCNT using the following formula: […]
Score is 0 for GIPRCNT values of 100 or above, 50 for GIPRCNT values of 0, and 100 for GIPRCNT values of -100.

SMILES	growth
Cc1ccc(C(=O)N/N=C/c2cccc([N+](=O)[O-])c2)cn1	118%
Cc1ccc(C(=O)N/N=C/c2cccc(Oc3ccccc3)c2)cn1	35.7%
Cc1cc(=O)oc2cc(OC(=O)CN3CCN(C)CC3)ccc12	105%
Cc1oc2nc[nH]c(=O)c2c1C(=O)/C=C/c1ccc(Br)cc1	-10.9% (active)
c1ccc(OCc2nnc(-c3ccc(Oc4ccccc4)cc3)o2)cc1	98.3%
CCOC(=O)c1cn2ncnc(Oc3ccc(NC(=O)NCCN(CC)CC)c(Cl)c3)c2c1C	68.6%
CC(=O)OC[C@H]1OC(Sc2sc(C(=O)c3ccc(C)cc3)c(N)c2-c2nc3ccccc3s2)[C@H](OC(C)=O)[C@@H](OC(C)=O)[C@@H]1OC(C)=O (stereo not given in full)	59.4%
Cc1cc(=O)oc2cc(OC(=O)N3CCN(C)CC3)ccc12	106%
Cc1ccc(C2CC(c3ccc(Nc4ccnc5cc(Cl)ccc45)cc3)=NN2C=O)cc1 (stereo not given)	30.6%
Cc1nn(-c2ccccc2)c(-n2ccnc2)c1/C=N/Nc1nc(-c2ccc(Cl)c(Cl)c2)cs1	-69.4% (active)
Cc1nc(NC(=O)COc2ccc(/C=C3\Cc4ccc(Cl)cc4C3=O)cc2)sc1C	105%
COc1cc2cc(Oc3ccc(NC(=O)Nc4cccc(C(F)(F)F)c4)cc3)c(C)nc2cc1OCCN1CCOCC1	28.6%
Cc1ccc(-c2cnc3sc(C(=O)NCCc4ccccc4)c(C)n23)cc1	79.4%
NCCCNc1nc2ccccc2c2c(=O)c3cc(F)cc(F)c3sc12	89.7%
C/C=C(\C)C(=O)N[C@H]1[C@@H](OC(C)=O)C[C@]2(C)C3CC[C@@]4(C)C(CC[C@@H]4C(C)N(C)C)C3CCC2[C@H]1O (stereo not given in full)	74.9%
O=c1c2cc(F)ccc2sc2c(N3CCCCC3)nc3ccccc3c12	110%
Cc1ccc(-c2nc(N3CCN(C(=O)Nc4ccc(Cl)c(C(F)(F)F)c4)CC3)c3ccccc3n2)cc1	74.8%
COc1ccn2c(C(C)=O)cc(C(=O)c3ccc4c(c3)Sc3ccccc3N4)c2c1	-47.8% (active)
COc1cccc(-c2nc(-c3ccc(NC(=O)C(C)C)cc3)[nH]c2-c2ccnc(Br)c2)c1	37.3%
COc1c(N2CC3CCCN(C(C)=O)C3C2)c(F)cc2c(=O)c(C(=O)N[C@H]3C(O)[C@@H](O)C(CO)O[C@H]3O)cn(C3CC3)c12 (stereo not given in full)	109%

SMILES	growth
COc1ccc(/C=N/Nc2cc(=O)[nH]c3ccc(C)cc23)cc1	104%
CN1CCN(c2ccc(-c3cnc4c(-c5csc6ccccc56)cnn4c3)cc2)CC1	-68.6% (active)
CN1C(=C2C(=O)OC(C)(C)OC2=O)CCC1C(=O)NCc1ccc(Cl)cc1Cl (stereo not given)	101%
C#C[C@]1(O)CC[C@H]2[C@@H]3CC=C4c5sc(Nc6ccccc6)nc5CC[C@]4(C)[C@H]3CC[C@@]21C	31.5%
O=CN(SSN(C=O)C1CCCCC1)C1CCCCC1	107%
CN1CCN(c2ccc(-c3ccc4ncc(C#N)c(Nc5ccc(F)c(Cl)c5)c4c3)cc2)CC1	59.8%
Cc1cc2[nH]c(=O)c3c4ncccc4cn3c2cc1C	-21.7% (active)
O=C(CSc1nccc(Nc2ccc(S(=O)(=O)Nc3nccs3)cc2)n1)c1ccc(C(F)(F)F)cc1	112%
N#Cc1c(-c2ccc(Cl)cc2)nc(NCCO)[nH]c1=O	104%
COc1cc(OCc2cccc(-c3ccc(C(O)c4nccs4)cc3)c2C)cc(OC)c1CNCCNC(C)=O (stereo not given)	109%
COc1ccc(C(=O)C[C@]2(O)C(=O)Nc3c(Cl)ccc(Cl)c32)cc1	9.64% (active)
O=C(Nc1ccc(I)cc1F)c1cc(I)ccc1O	4.35% (active)
COc1ccc(N)c(N)c1	125%
COc1cc2cc(Oc3ccc(NC(=O)Nc4ccc(F)c(C(F)(F)F)c4)cc3)c(C)nc2cc1OCCN1CCOCC1	13%
O=S(=O)(NCCCNc1cc(-c2c(-c3cccc(O)c3)nc3sccn23)ccn1)c1cccc2ccccc12	40.1%
CCC(=O)Nc1ccc(-c2nc(-c3cccc(OC)c3)c(-c3ccnc(Br)c3)[nH]2)cc1	65.4%
O=C(O)C(c1ccccc1)N1C(=O)CSC1=S (stereo not given)	106%
Cc1cccc(NCc2cn(-c3ccc(C(=O)O)cc3)nc2-c2ccc(C(=O)O)cc2)n1	106%
c1ccc(-c2nc3nonc3nc2-c2ccccc2)cc1	12.8%
Fc1cc2c(cc1Cl)N(c1ncnc3ccc(-c4cnc5cnccn45)cc13)CC2	87.4%
